High-throughput results as filed in PubChem.
TDP1 cell noCPT – qHTS for Inhibitors of human tyrosyl-DNA phosphodiesterase 1 (TDP1): qHTS in cells in absence of CPT | DT40 Tdp1-/- hTDP1 cells, no CPT, ATP luminescence, 48 h | hit rate 15% among 420,000 | Potency, µM (top dose mostly 46.2 µM), inactives show at the top dose activity change, negative = growth inhibition, hits mostly inhibitors; further: potency means the concentration at half of the fitted maximal effect; on the % scale 0 is the no-effect control and ±100 the full control effect; nearly all actives have a fitted effect of over 55% in size
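Chicken DT40 Tdp1-/- cells complemented with human TDP1, screened without camptothecin (DMSO vehicle only), 400 cells/well. Compounds pin-transferred, cells incubated at 37 °C for at least 48 hr. Growth read as ATP-dependent luminescence (CellTiter-Glo, 30 min at RT).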
DT40 TDP1 CPT – DT40-hTDP1 cell growth loss with CPT. chicken DT40 Tdp1-/-;hTDP1 cells + 20 nM CPT, ATP luminescence, 48 h. Potency, µM (titrated, usually from 46.2 µM), for inactives: at the highest dose activity change, negative = growth inhibition, most hits filed as inhibitors. hit rate 12% among 420,000; further: potency means the concentration at half of the fitted maximal effect; on the % scale 0 is the no-effect control and ±100 the full control effect; nearly all actives have a fitted effect of over 55% in size
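Chicken DT40 Tdp1-/- cells complemented with human TDP1, 400 cells/well, exposed to compounds plus 20 nM camptothecin for at least 48 h at 37 C; viability read as ATP content by CellTiter-Glo luminescence.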
BCR signal inh – chronic active BCR signaling inhibition; ABC-DLBCL IkBa-CBG/CBR reporter, luminescence ratio, 4 h; Potency, µM (top dose mostly 46.1 µM), inactives show at the highest dose activity change, negative = inhibition, hits mostly inhibitors; hit rate 0.05% among 340,000; active means well fitted inhibition curve with a large enough effect in the signal ratio, with a control signal flat, not every such curve was filed as active; inconclusive means small, poorly fitted or top-dose-only effect, or effect the other way, or a change in a side signal; the % refers to the signal ratio;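 further: potency means the concentration at half of the fitted maximal effect; plate controls were basal doxycycline-induced cells for no effect and cells given 10 µM MG132 for full effect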
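Compounds up to 46 uM were incubated four hours with TMD8 cells whose green CBG68 luciferase is fused to IkappaBalpha; red CBR luminescence normalised the signal, and concentration-effect curves were fitted to fusion, red and ratio data.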
IL1B secr inh – blocks inflammasome-driven IL-1 beta release | hit rate 4.7% among 360,000 | THP-1 LPS/ATP IL-1B secretion, AlphaLISA, 16 h; stronger effect = lower value | activity change, % at 57.5 µM; in the data active means activity change below about -50%; inconclusive means mostly about -30% to -49%; further: on the % scale 0 is the no-effect control and ±100 the full control effect
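Secreted IL-1B measured by AlphaLISA bead assay after 16 h compound exposure of THP-1 cells; compounds (final up to 57.5 uM) added 1 h before LPS (250 ng/mL) and ATP (1.25 mM) stimulation; lower signal means less secretion.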
MCF10A rereplic – induces DNA re-replication in MCF 10a normal breast cells; hit rate 2.9% among 350,000; MCF 10A DNA re-replication, Hoechst nuclear intensity, 48 h; Potency, µM (titrated, usually from 46.1 µM), for the others: at the top dose activity, positive = re-replication, most hits filed as activators; further: potency means the concentration at half of the fitted maximal effect; % of control where 0% means no effect; nearly all actives have a fitted effect of over 50% in size
SW480 rereplic – inducers of DNA re-replication in SW480 colon cancer cells | AID 624297 | hit rate 1.8% among 340,000 | SW480 DNA re-replication, Hoechst DNA content imaging, 48 h | Potency, µM (top dose mostly 46.1 µM), for the others: at the top dose re-replication activation, hits mostly activators; further: potency means the concentration at half of the fitted maximal effect; % of control where 0% means no effect; nearly all actives have a fitted effect of over 55% in size
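Treated cells incubate 48 hr (37 C, 5% CO2), are stained 40 min with Hoechst, and nuclear fluorescence is enumerated; a rise in nuclei with high DNA signal marks re-replication.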
* marks the source's active call; other numbers are inactive results; u = inconclusive; x = not tested or not shown; [ ] = remark or other dose. An excerpt weighted towards active compounds, which were near 19% of everything screened. Unless noted, the call rests on the fitted dose curve; in most records, active means well fitted curve in the direction sought with a large enough effect; inconclusive means small, poorly fitted or top-dose-only effect, or another doubt; inactive means no such curve, though single readings can be large; an effect the other way counts as inactive or inconclusive.

SMILES	TDP1 cell noCPT	DT40 TDP1 CPT	BCR signal inh	IL1B secr inh	MCF10A rereplic	SW480 rereplic
Cn1cccc1C(=O)N1CCC[C@@]2(CCN(C(=O)Nc3cccc(F)c3)C2)C1	-7%	3%	x	x	x	x
COC(=O)C1CCN(Cc2ccc3c(c2)CN(C(=O)c2ccnn2C)CCO3)CC1	-3%	1%[9.04 µM]	x	x	x	x
CN1OC[C@@H]2CN[C@H](c3cccc(-c4ccc(C#N)cc4)c3)C[C@@H]21	u	u	x	-16	u	u
Cc1cc(C)n(-c2cc(N3CCN(S(=O)(=O)c4ccc(Cl)cc4)CC3)ccc2[N+](=O)[O-])n1	6.5µM*	7.3µM*	8%	-6	0%	10%
N[C@@]1(C(=O)O)CN[C@H](C(=O)O)C1	-14%	-4%	x	x	x	x
Cc1onc(-c2ccccc2)c1C(=O)Nc1ccccc1NC(=O)c1c(-c2ccccc2)noc1C	18µM*	15µM*	-1%	-10	-2%	-4%
C=CCC[C@@H](CCCCC)OC(=O)/C=C/[C@H](O)[C@@H](O)C[C@@H](O)CC=C	16µM*	u	x	-6	x	x
CSc1ccccc1NC(=O)C(=O)c1c[nH]c2ccccc12	u	-18%	u	-13	u	23%
Cn1c(=O)[nH]c2cc(-c3noc(-c4ccc(F)cc4)n3)ccc21	5%	5%	x	x	x	x
CN(C)C(CNC(=O)c1ccc(S(=O)(=O)Nc2ccccc2F)cc1)c1ccco1 (configuration not stated)	u	-22%	1%	15	12%	-5%
O=C(Nc1ccccc1N1CCCC1)c1cc2ccccc2o1	u	u	u	0	7%	7%
FC(F)(F)c1cccc(Nc2nc(N3CCOCC3)nc(N3CCOCC3)n2)c1	u	13µM*	u	-6	u	u
COc1ccc(N=C2C(=Nc3ccc(OC)cc3)N(c3ccc(OC)cc3)C(=S)N2C(=O)c2ccc(OC)cc2)cc1	18µM*	u	-15%	u	2%	-4%
O=C1COc2ccc(S(=O)(=O)NCCc3ccccc3)cc2N1	-5%	1%	u	29	2%	-1%
CCN1CCN(c2ccc(S(=O)(=O)N3CCCCC3)cc2NC(=O)/C=C/c2ccc(F)cc2)CC1	u	u	8%	u	23%	u
Cc1cccc(NC(=O)c2ccc3c(O)c(S(=O)(=O)c4ccccc4)c(=O)[nH]c3c2)c1C	6%	5%	x	x	x	x
Cn1cc(SCC(=O)Nc2ccc3c(c2)OCCO3)c2ccccc21	-23%	-30%	-9%	10	-3%	-8%
CCCCNC(=S)N(Cc1ccco1)Cc1cc2cc3c(cc2[nH]c1=O)OCCO3	10%	7%	-8%	31	1%	8%
COc1ccc(CCNC(=O)C2CC(O)CN2S(=O)(=O)c2ccc(Cl)cc2)cc1OC (configuration not stated)	-15%	u	-1%	6	6%	14%
CC(=O)c1ccc(N2CCN(S(=O)(=O)c3cc4[nH]c(=O)c(=O)[nH]c4cc3C)CC2)cc1	-1%	3%	-2%	-11	0%	-6%
c1ccc2cnccc2c1	-5%	0%	x	x	x	x
O=[N+]([O-])c1ccc(Nc2nc(NCCO)nc(N3CCCC3)n2)cc1	21µM*	u	u	-25	u	-1%
CCN1C(=O)[C@@H]2[C@@H](c3ccc(-c4ccc(F)cc4)c(OC)c3)N3CCC[C@@]3(C(=O)OC)[C@@H]2C1=O	u	23µM*	-2%	-7	-40%	-1%
CCc1ccc(-n2nc(CO)c(C(=O)NC(C)c3ccc(Cl)cc3)n2)cc1 (configuration not stated)	-15%	-28%	x	x	x	x
COc1ccccc1C1CC(=O)N(c2cccc(C(F)(F)F)c2)C2=C1C(=O)OC2 (configuration not stated)	u	8.2µM*	x	x	x	x
SMILES	TDP1 cell noCPT	DT40 TDP1 CPT	BCR signal inh	IL1B secr inh	MCF10A rereplic	SW480 rereplic
CCCN(CCC)CCCNC(=O)Cn1ncc2c3ccccc3n(Cc3ccccc3F)c2c1=O	23µM*	16µM*	x	x	x	x
COc1ccc(/C=C\c2onc(C)c2S(=O)(=O)N2CCC(C(=O)Nc3ccc(C)c(F)c3)CC2)cc1	6.5µM*	5.2µM*	x	x	x	x
N#C/C(=N\Nc1cccc(C(F)(F)F)c1)C(=O)c1csc(-c2cccnc2)n1	26µM*	16µM*	u	23	u	-7%
COc1nc(Nc2ccccc2)nc(OC)n1	u	0%	x	1	u	u
O=C(CNC(=O)c1ccccc1F)N/N=C/c1cc(Br)ccc1OCc1ccccc1	23µM*	u	13%	u	18%	u
COc1ccc(-c2cc(NC=O)c3ncc(-c4ccc(OC)c(OC)c4)n3c2)c(OC)c1	0.033µM*	0.041µM*	x	15	x	x
CC(=O)C[C@@H](O)CC(=O)[C@@H]1OC(=O)[C@H](C)CCCCc2ccccc21	0%	22%	4%	10	-30%	u
CC1=C(C(=O)N(C)C)CC(CC(=O)NC2CC2)C(=O)N1Cc1ccccc1 (configuration not stated)	-1%	1%	x	-12	x	x
CC(C)CC1C(=O)N(Cc2cn(Cc3ccco3)nn2)CCS(=O)(=O)N1Cc1ccc(-c2ccncc2)cc1 (configuration not stated)	15µM*	21µM*	x	u	x	x
COc1ccc(OC)c2sc(NNC(=O)C3COc4ccccc4O3)nc12 (configuration not stated)	u	15µM*	0%	-8	u	-14%
COc1ccccc1N/C(=N/S(=O)(=O)c1ccc(C)cc1)c1ccccc1	18µM*	u	-2%	-4	1%	8%
Cc1cc(C)cc(OCC(=O)N(Cc2ccco2)Cc2ccccc2Cl)c1	21µM*	21µM*	x	x	x	x
O=C(Nc1ccc(N2CCN(C(=O)c3ccccc3)CC2)cc1)c1ccc2c(c1)OCCO2	u	21µM*	0%	-94*	u	4%
COc1ccc(Br)c(C(=O)NCC2CCCCC2)c1	-17%	-18%	u	-13	-10%	-11%
CCOC(=O)c1c(NC(=O)CN2CCCCC2)sc(CN(C)C)c1-c1ccccc1	u	u	-6%	-60*	26µM*	16µM*
COc1ccc(Nc2nc3cc(C)ccc3cc2C#N)c(OC)c1	0.029µM*	1.2µM*	13%	62	u	u
Cc1nc(C(Cl)(Cl)Cl)nc2[nH]ccc(=O)c12	16µM*	u	6%	133	u	-47%
